Drawing on PubChem BioAssay (Tox21), this text covers Potency and outcome for ten molecules.

“And” between values parts separate entries of the source, which are not always exact repeats. Identical values can stand only once. Inconclusive results are not listed. More than one record can exist for a structure, and the calls need not agree. The source made the active and inactive calls. Unless noted, calls follow the shape of the dose curve; as a rule, active = well fitted curve in the direction sought with a large enough effect in the repeat runs; inconclusive = weak or mixed curves; inactive = no such curve, though single readings can be large; an effect the other way counts as inactive or inconclusive.

A short description of assay [1]: qHTS assay to identify small molecule agonists of the estrogen receptor alpha (ER-alpha) signaling pathway in the presence of an antagonist - cell viability counter screen (AID 1259386).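 Also: cells exposed to compounds for 22 h at 37 °C before the viability read; nearly all actives have a fitted effect of over 30% in size.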 Also: potency is read from the fitted curve at half-maximal effect. Put shortly:
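VM7Luc4E2, stripped-serum pre-culture 5 d; 24hr plating; +ICI-182,780 10.0nM final; cpds 15 conc, 22hr, 37C/5% CO2; CellTiter-Fluor added at 21hr, fluorescence 1hr later.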
(In qHTS, concentration-response curves come from the screen itself.)

Assay [2] deals with Progesterone receptor (Homo sapiens) (UniProt P06401). Nature of the assay: qHTS assay to identify small molecule agonists of the progesterone receptor (PR) signaling pathway (AID 1346784; calls by dose curve; also: nearly all actives have a fitted effect of over 30% in size). In a few lines: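 Agonist qHTS: compounds pinned onto 3,000 PR-UAS-bla HEK 293T cells per well in charcoal-stripped serum medium, 16hr at 37C, then beta-lactamase activity measured by LiveBLAzer FRET fluorescence after 2 hours at room temperature.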
Sequence of Progesterone receptor (Homo sapiens) (P06401 whole entry, looked up): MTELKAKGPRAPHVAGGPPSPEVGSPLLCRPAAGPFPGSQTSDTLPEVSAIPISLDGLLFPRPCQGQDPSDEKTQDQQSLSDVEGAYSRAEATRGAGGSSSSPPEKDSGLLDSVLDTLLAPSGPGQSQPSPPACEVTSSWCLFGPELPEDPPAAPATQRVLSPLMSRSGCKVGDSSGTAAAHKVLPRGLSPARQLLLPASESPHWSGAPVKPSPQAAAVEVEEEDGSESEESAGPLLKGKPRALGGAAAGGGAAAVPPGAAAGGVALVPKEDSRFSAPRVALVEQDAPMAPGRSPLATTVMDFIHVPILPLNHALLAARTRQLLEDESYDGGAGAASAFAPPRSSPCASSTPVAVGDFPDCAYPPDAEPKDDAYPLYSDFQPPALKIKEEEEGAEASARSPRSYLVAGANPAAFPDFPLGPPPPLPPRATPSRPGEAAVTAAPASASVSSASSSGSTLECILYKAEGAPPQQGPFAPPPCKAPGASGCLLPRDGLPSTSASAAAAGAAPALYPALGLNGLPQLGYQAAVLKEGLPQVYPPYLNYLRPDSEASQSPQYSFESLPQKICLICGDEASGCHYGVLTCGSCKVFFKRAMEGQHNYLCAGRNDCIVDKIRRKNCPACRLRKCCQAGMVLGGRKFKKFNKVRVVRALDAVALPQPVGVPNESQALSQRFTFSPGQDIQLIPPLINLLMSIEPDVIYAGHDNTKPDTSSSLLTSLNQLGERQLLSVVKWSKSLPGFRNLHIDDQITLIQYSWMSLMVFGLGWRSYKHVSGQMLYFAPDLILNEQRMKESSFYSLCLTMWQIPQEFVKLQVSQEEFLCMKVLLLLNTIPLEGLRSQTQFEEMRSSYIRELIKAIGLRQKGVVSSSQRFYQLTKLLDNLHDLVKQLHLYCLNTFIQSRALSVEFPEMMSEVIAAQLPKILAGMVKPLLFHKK

Assay [3] has the same target. Kind of assay: qHTS assay to identify small molecule antagonists of the progesterone receptor (PR) signaling pathway (AID 1346795; active = well fitted inhibition curve with a large enough effect in the signal ratio in the repeat runs, not every such curve was filed as active; the % refers to the signal ratio; also: potency is read from the fitted curve at half-maximal effect). In a few lines:
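Antagonist mode with agonist R5020 at 1 nM final and 16 hr incubation at 37C. Reporter was beta-lactamase driven by UAS in HEK293T (PR-UAS-bla), 2% charcoal-stripped serum; signal from LiveBLAzer FRET substrate, 2 hr at room temperature.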

Assay [4] can be described thus: qHTS assay to identify small molecule agonists of the TGF-beta/Smad signaling pathway - cell viability counter screen (AID 1346829). Also: top concentration of the series differs between compounds; nearly all actives have a fitted effect of over 45% in size. Put shortly: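 Luminescence from CellTiter-Glo, read after a 30 min room-temperature incubation, gives cell viability of SBE-bla HEK 293T cells treated 5 hr with compounds at 37 C.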
The nature of assay [5]: qHTS assay to identify small molecule agonists of the TGF-beta/Smad signaling pathway (AID 1346859; active = well fitted activation curve with a large enough effect in the signal ratio in the repeat runs, not every such curve was filed as active; the % refers to the signal ratio; also: series mostly up to about 77 µM). In a few lines: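 Fluorescence (ex 405 nm; em 460 and 530 nm) was read 2 h after LiveBLAzer FRET substrate at RT. The preceding compound treatment of overnight-plated SBE-bla HEK293T cells lasted 5 h at 37 C.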
The target of assay [6] is Thyrotropin-releasing hormone receptor (Homo sapiens) (UniProt P34981). Nature of the assay: qHTS assay to identify small molecule antagonists of the thyrotropin-releasing hormone receptor (TRHR) signaling pathway (AID 1346877; active = well fitted inhibition curve with a large enough effect in the repeat runs, not every such curve was filed as active; also: series mostly up to about 51 µM). Put shortly:
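Intracellular calcium fluorescence, read kinetically every second over 3 min, reports TRH-evoked signalling in HEK293 cells carrying TRHR. Test compounds were added 5 min ahead of a 1 nM TRH challenge.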

Assay [7] has the same target. Nature of the assay: qHTS assay to identify small molecule agonists of the thyrotropin-releasing hormone receptor (TRHR) signaling pathway (AID 1346891; calls by dose curve; also: series mostly up to about 58 µM). In a few lines:
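Agonist-mode intracellular calcium readout: kinetic fluorescence over 3 min at 1 s intervals after compound addition to TRHR-HEK293 cells (18 h seeded, 2 h dye-loaded at 37 C). Fifteen concentrations, triplicates.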

Assay [8] can be described thus: Caspase-3/7 induction in HepG2 cells by small molecules, qHTS assay (AID 1346978). Also: nearly all actives have a fitted effect of over 15% in size. Also: potency is read from the fitted curve at half-maximal effect. Put shortly:
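Caspase-3/7 induction was measured by Caspase-Glo 3/7 luminescence (30 min, room temperature) after a 17 hr compound exposure of wild-type HepG2 cells seeded at 2,000 per well and pre-incubated 5 hr.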

Assay [9] can be described thus: Caspase-3/7 induction in CHO-K1 cells by small molecules, qHTS cell viability counter screen (AID 1346979). Also: nearly all actives have a fitted effect of over 35% in size. Also: potency is read from the fitted curve at half-maximal effect. In a few lines:
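Cytotoxicity counter screen: CellTiter-Fluor added to compound-treated wild-type CHO-K1 cells at 16 h (37C, 5% CO2), fluorescence measured 1 h later; same wells as caspase-3/7 measurement.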

The nature of assay [10]: Caspase-3/7 induction in CHO-K1 cells by small molecules, qHTS assay (AID 1346980). Also: nearly all actives have a fitted effect of over 15% in size. In a few lines:
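Luminescent Caspase-Glo 3/7 read (30min, room temperature) quantified apoptosis induction. Cells were wild-type CHO-K1, treated with compound for 17hr at 37 C and 5% CO2.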

The target in assay [11] is Acetylcholinesterase (Homo sapiens) (UniProt P22303). Nature of the assay: Acetylcholinesterase (AChE) small molecule antagonists: colormetric cell-based qHTS assay (AID 1347395; calls by dose curve; also: nearly all actives have a fitted effect of over 30% in size). Put shortly: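 Colorimetric readout: DTNB quantifies thiocholine from acetylthiocholine hydrolysed by endogenous AChE of SH-SY5Y cells (2,000/well, plated overnight). Compound pretreatment 30 min, substrate incubation 90 min, both 37 C.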
Sequence of Acetylcholinesterase (Homo sapiens) (P22303 whole entry, looked up): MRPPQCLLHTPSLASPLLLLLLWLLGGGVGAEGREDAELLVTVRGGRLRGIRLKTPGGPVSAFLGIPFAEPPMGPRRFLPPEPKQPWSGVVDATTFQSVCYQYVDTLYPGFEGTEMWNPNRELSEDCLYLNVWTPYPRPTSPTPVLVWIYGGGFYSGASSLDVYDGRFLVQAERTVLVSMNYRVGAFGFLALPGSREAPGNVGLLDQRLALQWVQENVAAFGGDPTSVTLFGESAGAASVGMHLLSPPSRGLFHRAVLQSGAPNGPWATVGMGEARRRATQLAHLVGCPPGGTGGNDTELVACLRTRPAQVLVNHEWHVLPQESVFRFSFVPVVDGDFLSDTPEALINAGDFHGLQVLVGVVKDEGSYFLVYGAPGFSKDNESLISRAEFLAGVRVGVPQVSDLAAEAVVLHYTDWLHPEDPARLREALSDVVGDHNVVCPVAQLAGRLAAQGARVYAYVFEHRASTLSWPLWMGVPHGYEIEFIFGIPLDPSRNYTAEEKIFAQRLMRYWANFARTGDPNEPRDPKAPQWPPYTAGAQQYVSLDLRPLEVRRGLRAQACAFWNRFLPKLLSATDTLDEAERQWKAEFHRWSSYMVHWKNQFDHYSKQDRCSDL

Assay [12] in a line: qHTS assay to identify small molecule antagonists of the progesterone receptor (PR) signaling pathway - cell viability counter screen (AID 1346798). Also: nearly all actives have a fitted effect of over 50% in size. Also: potency is read from the fitted curve at half-maximal effect. In a few lines:
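Cytotoxicity read as CellTiter-Glo luminescence (30 min, room temperature) in the same wells as the beta-lactamase readout. HEK293T PR-UAS-bla cells in charcoal-stripped 2% FBS received compound and R5020, then 16 h at 37C, 5% CO2.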

Assay [13] is described as follows: qHTS assay to identify small molecule antagonists of the TGF-beta/Smad signaling pathway - cell viability counter screen (AID 1346824). Also: nearly all actives have a fitted effect of over 50% in size. In a few lines:
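Cytotoxicity counter-screen run in the same wells as the beta-lactamase Smad reporter read: CellTiter-Glo luminescence after 30 min at room temperature. HEK 293T SBE-bla cells had 5 hr compound exposure at 37 C with TGF-beta1 (0.25 ng/mL stock).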

A short description of assay [14]: Caspase-3/7 induction in HepG2 cells by small molecules, qHTS cell viability counter screen (AID 1346981). Also: nearly all actives have a fitted effect of over 30% in size. Also: potency is read from the fitted curve at half-maximal effect. In a few lines: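 HepG2, WT, 2,000 cells/well; 5 hr pre-incubation 37 C/5% CO2; compound pin-transferred from DMSO; 16 hr exposure; CellTiter-Fluor, 1 hr; fluorescence read.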
Assay [15] deals with Nuclear receptor subfamily 1 group I member 2 (Homo sapiens) (UniProt O75469). Nature of the assay: Human pregnane X receptor (PXR) small molecule agonists, qHTS assay (AID 1346982). Also: nearly all actives have a fitted effect of over 35% in size. Also: potency is read from the fitted curve at half-maximal effect. Put shortly:
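Luciferase signal from ONE-Glo (30 min, room temperature) measured activation of hPXR-driven CYP3A4 reporter expression in PXR-Luc HepG2 cells treated with compounds for 24 hr at 37 C.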

The nature of assay [16]: qHTS assay to identify small molecule agonists of the progesterone receptor (PR) signaling pathway - cell viability counter screen (AID 1346799; calls by dose curve; also: nearly all actives have a fitted effect of over 45% in size; also: potency is read from the fitted curve at half-maximal effect). Put shortly: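 Cytotoxicity measured by CellTiter-Glo luminescence (30 min, RT) in the same wells as the PR beta-lactamase agonist read. Those HEK293T cells had 16 h compound treatment at 37 C in 2% charcoal-stripped FBS medium.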

The nature of assay [17]: Human pregnane X receptor (PXR) small molecule agonists, qHTS cell viability counter screen (AID 1346977). Also: nearly all actives have a fitted effect of over 50% in size. Also: potency is read from the fitted curve at half-maximal effect. In a few lines:
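Same-well viability read: CellTiter-Fluor added after 23 hr compound exposure, fluorescence measured 1 hr later. Cells were PXR-Luc HepG2 seeded at 2,000/well in 5% charcoal-stripped FBS medium, rested 5 hr before dosing at 37 C.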

The target in assay [18] is Nuclear receptor subfamily 1 group I member 2 (Homo sapiens) (UniProt O75469). Kind of assay: CYP3A4 induction through human pregnane X receptor (PXR) by small molecules, qHTS assay (AID 1346984). Also: nearly all actives have a fitted effect of over 40% in size. Put shortly: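 Luminescence readout: luciferase signal after One-Glo (30 min, room temperature), following 3 h at 37C with 3uM final Luciferin-IPA P450 substrate. Cells were DPX-2 (HepG2, PXR/CYP3A4-luc co-transfected) dosed for 24 h.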
Sequence of Nuclear receptor subfamily 1 group I member 2 (Homo sapiens) (O75469 whole entry, looked up): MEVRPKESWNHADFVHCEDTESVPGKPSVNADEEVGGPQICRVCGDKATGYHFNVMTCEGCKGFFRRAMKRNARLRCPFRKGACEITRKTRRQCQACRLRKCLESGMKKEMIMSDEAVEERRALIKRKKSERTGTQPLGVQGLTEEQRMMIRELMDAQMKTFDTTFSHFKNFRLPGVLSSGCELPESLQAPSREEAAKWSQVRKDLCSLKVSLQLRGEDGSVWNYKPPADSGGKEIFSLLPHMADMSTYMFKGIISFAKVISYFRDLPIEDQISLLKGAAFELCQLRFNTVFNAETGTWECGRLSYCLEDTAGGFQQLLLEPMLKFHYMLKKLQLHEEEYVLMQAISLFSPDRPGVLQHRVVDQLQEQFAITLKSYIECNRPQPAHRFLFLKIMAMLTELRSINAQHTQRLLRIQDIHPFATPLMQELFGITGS

The target is the same in assay [19]. Nature of the assay: Human pregnane X receptor (PXR) activation by small molecules, qHTS assay (AID 1346985). Also: nearly all actives have a fitted effect of over 40% in size. Put shortly:
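DPX-2 cells (HepG2 co-transfected with a PXR response element and a CYP3A4-promoter luciferase construct) were seeded at 2,000 per well, rested 5 hr at 37C, then exposed to DMSO-dissolved compounds for 24 hr. Activation was read as luciferase luminescence.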

Sequence of Thyrotropin-releasing hormone receptor (Homo sapiens) (P34981 whole entry, looked up): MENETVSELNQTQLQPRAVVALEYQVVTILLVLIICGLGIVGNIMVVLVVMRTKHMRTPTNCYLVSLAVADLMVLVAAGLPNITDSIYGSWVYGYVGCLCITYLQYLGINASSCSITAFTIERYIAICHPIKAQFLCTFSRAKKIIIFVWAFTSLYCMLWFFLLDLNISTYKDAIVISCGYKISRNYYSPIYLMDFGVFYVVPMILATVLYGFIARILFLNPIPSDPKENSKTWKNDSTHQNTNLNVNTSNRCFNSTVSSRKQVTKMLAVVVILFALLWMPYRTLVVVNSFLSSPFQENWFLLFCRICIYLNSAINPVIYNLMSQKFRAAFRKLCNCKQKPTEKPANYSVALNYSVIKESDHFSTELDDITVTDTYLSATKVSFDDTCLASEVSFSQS

On to `CSC1=N[C@@](C)(c2ccccc2)C(=O)N1Nc1ccccc1`, for which the results for the Potency in [1], in [3] and in assay [9] were 54.5 µM (active), 43.3 µM (active) and 8.63 µM (active), respectively. Further, the Potency entry in [2], in [4], in assay [6], in assay [7], in assay [8] and in assay [10] was “inactive” in each case. In addition, the Potency entry in [11] was “inactive”. Moreover, the call in [5] was inactive.

Regarding `S=C=NCCc1ccccc1`, the Potency result in assay [1], in assay [2], in assay [13], in [4], in [8] and in assay [10] was “inactive” in each case. Moreover, the Potency entry in assay [14] and in assay [11] was “inactive” throughout. In addition, the Potency is 19.4 µM (active) in assay [3], 21.7 µM (active) in [12] and 54.6 µM (active) in assay [15]. Moreover, the result in [5] was inactive.

Regarding `c1ccc(N=NNc2ccccc2)cc1`, the Potency is 28.3 µM (active) and 27.3 µM (active) in assay [1]; 56.4 µM (active) and 48.6 µM (active) in assay [3]; 28.3 µM (active) in assay [14]; 31.7 µM (active) and 30.6 µM (active) in [15]. For the same molecule, the Potency entry in assay [2], in assay [12], in assay [16], in [13], in [6] and in assay [7] was “inactive” each time. Besides, the Potency entry in assay [8], in assay [10] and in assay [11] was “inactive” each time. For the same molecule, in assay [5], the outcome was inactive.

With `CC(=O)[O-].CC(=O)[O-].O.O.O.[Pb+2]`, the Potency result in assay [1], in [2], in [3], in assay [12], in [16] and in assay [13] was “inactive” in each case. The Potency entry in assay [17], in assay [8], in assay [10] and in assay [14] was “inactive” throughout. For the same molecule, in [5], the molecule was classed as inactive.

As to `N#Cc1ccc(N(CC(N)=O)CC(F)(F)F)cc1C(F)(F)F`, the Potency entry in [1], in assay [2], in [12], in assay [16], in assay [13] and in assay [4] was “inactive” each time. Moreover, the Potency entry in assay [6], in [7], in [17], in assay [8], in [9] and in assay [10] was “inactive” in each case. In addition, the Potency result in assay [14], in [15] and in assay [11] was “inactive” each time. In addition, the outcome in [5] was inactive.

Consider `CC1(C)C(C=C(Cl)Cl)C1C(=O)OC(C#N)c1ccc(F)c(Oc2ccccc2)c1` (configuration not stated), for which the Potency result in assay [1], in [2], in [12], in assay [16], in assay [13] and in assay [6] was “inactive” in each case. Moreover, the Potency result in assay [7], in assay [17], in assay [8], in assay [10], in [14] and in assay [15] was “inactive” in each case. Also, the Potency entry in [11] is “inactive”. For the same molecule, in assay [3], the Potency is 13.7 µM (active). Further, in [5], the result was inactive.

Regarding `C1=CCC=C1`, the Potency result in assay [1], in assay [3], in assay [12], in assay [16], in assay [13] and in assay [4] was “inactive” in each case. Besides, the Potency result in assay [17], in assay [9], in [10] and in assay [14] was “inactive” each time. Besides, the result in assay [5] was inactive.

In the case of `CC(C)N(C(=O)SC/C(Cl)=C/Cl)C(C)C`, the Potency result in [1], in assay [3], in [12], in [16], in [13] and in assay [4] was “inactive” throughout. In addition, the Potency entry in [17], in assay [8], in assay [10], in assay [14] and in assay [11] was “inactive” throughout.

For `CC(=O)[O-].CC(=O)[O-].O.O.[Zn+2]`, the Potency result in assay [1], in [3], in assay [12], in assay [16], in assay [13] and in [4] was “inactive” each time. Also, the Potency entry in assay [17], in [8], in assay [10] and in [14] was “inactive” in each case. In assay [5], the molecule was called inactive.

Consider `CCN(CC)C(=S)S`, for which the Potency result in assay [1], in [13], in assay [4], in [10], in assay [14] and in [18] was “inactive” throughout. In addition, the Potency entry in assay [19] and in assay [11] was “inactive” in each case. In addition, the Potency in assay [3] was 49 µM (active) and 6.82 µM (active) and 13.7 µM (active); in assay [12], 61.6 µM (active) and 7.65 µM (active) and 17.2 µM (active); in assay [16], 17.1 µM (active) and inactive; in assay [17] it was 28.2 µM (active) and inactive; in assay [8] it was “inactive and 27.1 µM (active)”; in assay [9], 13.8 µM (active) and 7.65 µM (active) and 27.3 µM (active). In assay [15], the Potency was 27.1 µM (active) and 61.1 µM (active).
